# Compounds with a hit are over-represented: about 19% of the library has one in this group of screens.
# HT1080 IDH1KD tx – kills HT-1080 cells with IDH1 knockdown. HT-1080 IDH1 knockdown viability, ATP luminescence, 48 h. Potency, µM (highest dose often 46.1 µM), for the others: at the top dose activity, negative = toxicity, usual class: cytotoxic. 360,000 tested, 2% active;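 note: potency is the fitted concentration of half-maximal effect; 0% = DMSO wells and -100% = cell-free medium wells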
#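 Cytotoxicity counter-line: IDH1KD HT-1080, 48 h, CellTiter-Glo. Curves classed by r2, magnitude and activity.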
# DT40 TDP1 CPT – DT40-hTDP1 cell growth loss with CPT. chicken DT40 Tdp1-/-;hTDP1 cells + 20 nM CPT, ATP luminescence, 48 h. Potency, µM (doses to about 46.2 µM), inactives show top-dose activity change, negative = growth inhibition, actives largely listed as inhibitors. 420,000 tested, 12% active. AID 686979; note: potency is the fitted concentration of half-maximal effect; nearly all actives have a fitted effect of over 55% in size
#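 Cell growth measured by CellTiter-Glo luminescence after a minimum 48 h, 37 C compound exposure with 20 nM CPT in Tdp1-knockout DT40 cells stably expressing hTDP1, seeded 400/well; qHTS titration format.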
# TDP1 cell noCPT – qHTS for Inhibitors of human tyrosyl-DNA phosphodiesterase 1 (TDP1): qHTS in cells in absence of CPT. DT40 Tdp1-/- hTDP1 cells, no CPT, ATP luminescence, 48 h. Potency, µM (titrated, usually from 46.2 µM), for the others: top-dose activity change, negative = growth inhibition, most hits filed as inhibitors. 420,000 tested, 15% active; note: potency is the fitted concentration of half-maximal effect; nearly all actives have a fitted effect of over 55% in size
#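 Growth of hTDP1-complemented DT40 Tdp1-knockout cells is measured by ATP luminescence after at least 48 hr compound exposure at 37 °C, with DMSO substituting for the 20 nM CPT used in the parallel screen.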
# ELG1 repair inh – blocks ELG1-dependent DNA repair in HEK293T cells; 330,000 tested, 2.3% active; AID 504467; HEK293T ELG1-luciferase reporter, luminescence, 16 h; DNA damage induced by 5-fluorouridine; Potency, µM (top dose mostly 46.1 µM), for the others: top-dose activity change, negative = inhibition, hits mostly inhibitors; note: potency is the fitted concentration of half-maximal effect; nearly all actives have a fitted effect of over 55% in size
#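 Reporter activity after DNA damage by 5-fluorouridine is monitored. Compound-treated cells incubate 16 hr at 37 °C, then ONE-Glo is added for 30 min before luminescence reading.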
# HT1080NT lethal – kills 2HG-producing HT-1080-NT fibrosarcoma cells; HT-1080-NT fibrosarcoma viability, CellTiter-Glo ATP luminescence, 48 h; Potency, µM (top dose mostly 46.1 µM), for inactives: top-dose activity, negative = less viability, usual class: cytotoxic; 360,000 tested, 1.6% active; AID 686970;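 note: NT is the 2HG producing partner of a matched IDH1 knockdown line; potency is the fitted concentration of half-maximal effect; 0% = DMSO-treated cells and -100% = media-only wells without cells; nearly all actives have a fitted effect of over 55% in size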
#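 Read-out is CellTiter-Glo luminescence after 10 minutes at room temperature, following 48 hours' compound treatment of HT-1080-NT cells (750 cells/well, RPMI, 5% FBS, 37 degrees C).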
# IL1B secr inh – blocks inflammasome-driven IL-1 beta release; THP-1 LPS/ATP IL-1B secretion, AlphaLISA, 16 h; hits give low values; activity change, % at 57.5 µM; 360,000 tested, 4.7% active; in the data active = activity change below about -50%; inconclusive = mostly about -30% to -49%
#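 Secreted IL-1B measured by AlphaLISA bead assay after 16 h compound exposure of THP-1 cells; compounds (final up to 57.5 uM) added 1 h before LPS (250 ng/mL) and ATP (1.25 mM) stimulation; lower signal means less secretion.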
# * = called active by the depositor; i = inactive; ? = inconclusive; . = not tested or not shown. Unless noted, calls come from the whole dose curve; as a rule, active = well fitted curve in the direction sought with a large enough effect; inconclusive = small, poorly fitted or top-dose-only effect, or another doubt; inactive = no such curve, though single readings can be large; an effect the other way counts as inactive or inconclusive. Unless noted, % is set by controls: 0 for no effect and ±100 for the full control effect.
SMILES,HT1080 IDH1KD tx,DT40 TDP1 CPT,TDP1 cell noCPT,ELG1 repair inh,HT1080NT lethal,IL1B secr inh
Cc1csc2ncnc(NNC(=O)c3ccc(Cl)cc3)c12,?,?,10.3µM*,-8.7%,-17.5%,35.0
COc1ccc(C(=O)Nc2ccc(O)c3ccccc23)cc1,?,?,25.9µM*,.,-27.1%,0.0
Cc1ccc(S(=O)(=O)c2cn(C)c3cc(N4CCN(C)CC4)c(F)cc3c2=O)cc1,3.2%,?,?,2.5%,-1.5%,-96.9*
CCN(CC)c1ccc(/C=N/N2C(C)CCCC2C)c(O)c1 (stereo not given),0.6%,?,?,-2.7%,7.8%,29.2
CCOC(=O)N1CCN(C(=O)CS(=O)(=O)c2cn(Cc3cccc(F)c3)c3ccccc23)CC1,-0.8%,-28.0%,-21.0%,?,-6.2%,-8.3
COc1ccccc1C1SCCN1S(=O)(=O)c1ccccc1 (stereo not given),2.2%,?,?,.,0.6%,11.2
O=C(Nc1ccc2oc(-c3cccnc3)nc2c1)c1ccc(-c2ccc(Cl)cc2)o1,.,2.0%,-25.4%,.,.,.
CNC(=O)CSc1ncnc2c1cnn2-c1ccccc1,7.9%,20.2%,9.4%,?,14.0%,-22.0
C[n+]1ccc(/C=C/c2ccc([N+](C)(C)C)cc2)c2ccccc21,.,0.141µM*,0.159µM*,.,.,.
COc1cc(-c2cc(NC=O)c3ncc(-c4cccc(C(F)(F)F)c4)n3c2)cc(OC)c1OC,-9.6%,8.2µM*,10.3µM*,.,-14.0%,-28.2
Cc1ccc2onc(CNC(=O)Nc3ccccc3C#N)c2c1,.,1.5%,-9.2%,.,.,.
CN1CCN(c2nc(NCCOC34CC5CC(CC(C5)C3)C4)nc(OCC(F)(F)F)n2)CC1,13.2%,?,?,-12.5%,9.4%,-80.2*
CCCC(NC(=O)c1ccc(Br)o1)c1nc2ccccc2[nH]1 (stereo not given),2.2%,16.4µM*,?,9.0%,5.1%,-9.2
CCCN1C(=O)c2ccccc2NC1c1ccc(Cl)c(Cl)c1 (stereo not given),-2.0%,?,?,2.0%,-0.3%,-1.4
O=C(Nc1nnc(C2=COCCO2)o1)c1cccc([N+](=O)[O-])c1,-0.3%,-8.2%,-5.6%,16.7%,0.9%,i
CC1(C(=O)NS(=O)(=O)C2CC2)CCCN(C(=O)c2ccc(C(F)(F)F)cc2)C1 (stereo not given),11.7%,0.731µM*,0.651µM*,.,12.7%,34.4
Cc1cccc(CNC(=O)C2CCN(c3nnc(-n4c(C)ccc4C)s3)CC2)c1,.,?,16.4µM*,.,.,.
CN(C(=O)c1ccco1)c1nc(-c2ccc(Cl)cc2)cs1,17.7%,?,?,0.0%,13.0%,?
CCc1ccc2nc(N(CCCN(C)C)C(=O)c3ccc(S(=O)(=O)N4CCc5ccccc5C4)cc3)sc2c1,13µM*,5.17µM*,5.17µM*,11.6%,?,-83.9*
COC(=O)C(C)N1C(=O)S/C(=C/c2cc(C)n(-c3ccccn3)c2C)C1=O (stereo not given),0.8%,?,16.4µM*,?,1.7%,26.2
CN(C)S(=O)(=O)Oc1cccc(C(=O)Nc2ccc([N+](=O)[O-])cc2)c1,?,?,8.2µM*,?,-21.6%,7.9
Cc1c(C(=O)Nc2ccc(C(C)C)cc2)sc2nc[nH]c(=O)c12,.,20.6µM*,18.4µM*,.,.,.
O=C(O)c1cccc2cccnc12,18.6%,2.1%,-13.8%,?,18.8%,0.0
COC(=O)c1c(NC(=O)c2ccc([N+](=O)[O-])o2)sc2c1CCN(C(C)C)C2,4.61µM*,0.581µM*,0.82µM*,-18.2%,20.6µM*,-96.6*
CCN(CC)C(=O)c1cccc(-c2csc(C(C)(O)c3ccc(F)c(F)c3)n2)c1 (stereo not given),?,?,20.6µM*,.,?,-7.5
SMILES,HT1080 IDH1KD tx,DT40 TDP1 CPT,TDP1 cell noCPT,ELG1 repair inh,HT1080NT lethal,IL1B secr inh
CCOC(=O)N1CCC2(CC1)C(C(=O)C13CC4CC(CC(C4)C1)C3)C2(C#N)C#N (stereo not given),-0.7%,?,?,?,-2.7%,-54.2*
COc1ccc(C(=O)NCC(c2cccnc2)N2CCN(c3ccc(F)cc3)CC2)cc1 (stereo not given),.,14.6µM*,10.3µM*,.,.,.
CCCCNC(=O)C1CCCN(S(=O)(=O)CCC)C1 (stereo not given),.,-19.4%,2.7%,.,.,.
Cc1ccc(S(=O)(=O)N2CCN(S(=O)(=O)c3ccc(C)cc3)C2c2ccccc2)cc1,-0.3%,17.8µM*,?,-17.9%,3.5%,23.1
COc1cc2c(C)nc3c(cnn3-c3ccccc3)c2cc1OC,22.0%,-17.1%,-21.8%,5.2%,?,-15.2
COc1ccc(-c2csc3ncnc(N4CCN(c5ccccc5[N+](=O)[O-])CC4)c23)cc1,-28.8%,?,18.4µM*,5.17µM*,-22.7%,-6.1
CCN(CC(=O)Nc1ccc2c(c1)OCCO2)C(=O)C(C)Oc1ccc(Cl)cc1 (stereo not given),2.7%,-17.0%,-23.0%,-2.3%,-9.1%,-15.3
Cc1ccc(-c2cc(C(F)(F)F)n3ncc(C(=O)O)c3n2)cc1,15.1%,-16.7%,?,9.2%,12.1%,-4.9
Cc1nc(Cc2nnc(SC(C)C(=O)Nc3ccccc3)o2)cs1 (stereo not given),4.3%,-6.2%,17.8%,.,6.7%,-9.1
Cc1ccc(C)c(S(=O)(=O)N2CCCC2CNC(=O)C(=O)NCC2CCCO2)c1 (stereo not given),13.3%,29.3%,-21.0%,4.3%,17.8%,2.0
O=C(NCc1ccco1)c1cc([N+](=O)[O-])ccc1N1CCCCC1,-6.9%,16.4µM*,?,?,-5.6%,-16.6
CCC1CCCCN1C(=O)COC(=O)CN(C)S(=O)(=O)c1ccc(NC(C)=O)cc1 (stereo not given),-0.3%,-22.1%,-13.1%,24.2%,-9.1%,5.5
COc1ccc(C2=NS(=O)(=O)N(C)C(C(=O)NCc3ccccn3)=C2)cc1OC,0.3%,-20.5%,-16.8%,2.4%,0.3%,5.6
CC1CCN(S(=O)(=O)c2cc3c4c(c2)C(C)C(=O)N4CCC3)CC1 (stereo not given),3.4%,-4.2%,-1.5%,9.8%,1.6%,10.3
O=C(COc1ccc(Cl)cc1)Nc1cc2c3c(c1)CC(=O)N3CCC2,-1.0%,20.6µM*,20.6µM*,-9.8%,-3.8%,15.0
